# Compound activity from PubChem BioAssay.
# Pol eta inh = DNA polymerase eta (human) inhibition. Potency, µM (doses to about 114 µM), inactives show top-dose activity change, negative = inhibition, usual class: inhibitors. hit rate 1.2% among 390,000. recombinant Pol eta, fluorescent DNA replication assay. AID 588591; note: % is set by controls: 0 for no effect and ±100 for the full control effect
# Target sequence (Q9Y253 whole entry, looked up): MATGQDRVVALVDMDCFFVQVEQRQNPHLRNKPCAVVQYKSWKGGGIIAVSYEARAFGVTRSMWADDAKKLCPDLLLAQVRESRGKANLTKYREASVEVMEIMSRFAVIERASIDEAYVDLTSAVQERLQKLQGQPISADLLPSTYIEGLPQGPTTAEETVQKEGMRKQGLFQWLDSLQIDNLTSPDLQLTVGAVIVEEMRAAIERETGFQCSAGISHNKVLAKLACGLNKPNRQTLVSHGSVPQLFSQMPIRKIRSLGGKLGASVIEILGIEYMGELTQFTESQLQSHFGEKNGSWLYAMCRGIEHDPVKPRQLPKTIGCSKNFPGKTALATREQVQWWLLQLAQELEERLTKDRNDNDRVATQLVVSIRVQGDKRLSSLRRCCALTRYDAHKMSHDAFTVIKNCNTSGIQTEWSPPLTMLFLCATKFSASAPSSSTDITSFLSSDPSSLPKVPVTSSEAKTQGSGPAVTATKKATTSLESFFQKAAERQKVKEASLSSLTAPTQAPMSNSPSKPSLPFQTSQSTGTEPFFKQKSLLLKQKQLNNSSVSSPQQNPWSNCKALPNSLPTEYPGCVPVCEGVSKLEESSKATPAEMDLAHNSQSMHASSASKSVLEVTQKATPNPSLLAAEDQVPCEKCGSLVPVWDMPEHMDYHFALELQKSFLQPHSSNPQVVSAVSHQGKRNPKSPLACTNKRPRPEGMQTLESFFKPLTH
#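 Pol eta at 10 nM preincubated with compounds 15 min at room temperature; reaction started with fluorescent substrate (50 nM final) and read kinetically at 0 and 10 min.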
# Pol iota inh = blocks human DNA polymerase iota activity. Q9UNA4. Pol iota fluorescent replication assay, 10 min. Potency, µM (highest dose often 115 µM), without a hit: at the highest dose activity, negative = inhibition, most hits filed as inhibitors. hit rate 1% among 390,000
#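 Pol iota at 10 nM preincubated 15 min with compounds at room temperature; reaction started with fluorescent substrate, 50 nM final. Fluorescence read kinetically at 0 and 10 min; buffer-only wells as negative control.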
# POLK inh = inhibitors of human DNA polymerase kappa; Q9UBT6; purified Pol kappa, fluorescent DNA synthesis assay, 10 min; Potency, µM (doses to about 107 µM), inactives show at the top dose activity, negative = inhibition, actives largely listed as inhibitors; hit rate 0.53% among 400,000; AID 588579; note: % is set by controls: 0 for no effect and ±100 for the full control effect
#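 Enzyme at 10 nM met test compounds for 15 min at room temperature. Substrate addition (50 nM final) began the reaction, which was monitored by fluorescence at 0 and 10 min.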
# WRN inhibitor = inhibitors of human WRN helicase. WRN helicase unwinding, fluorescent forked duplex, kinetic. Q14191. hit rate 0.46% among 360,000. AID 651768. Potency, µM (highest dose often 114 µM), without a hit: at the highest dose activity change, negative = inhibition, most hits filed as inhibitors; note: % is set by controls: 0 for no effect and ±100 for the full control effect; nearly all actives have a fitted effect of over 55% in size
#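 Fluorescence dequenching readout, ex 525 nm/em 598 nm, kinetic mode: forked duplex DNA (100 nM final) with adjacent fluorophore and quencher unwound by WRN (20 nM final) with 2 mM ATP. Compound preincubation 15 min, room temperature.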
# FEN1 inhibitor = human FEN1 inhibition | Potency, µM (top dose mostly 114 µM), for inactives: at the top dose activity change, negative = inhibition, hits mostly inhibitors | AID 588795 | Recombinant FEN1 flap cleavage, fluorescence, 15 min | P39748 | hit rate 0.35% among 390,000; note: % is set by controls: 0 for no effect and ±100 for the full control effect; nearly all actives have a fitted effect of over 65% in size
#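 Quantitative HTS format: each compound was titrated, incubated with 10 nM nuclease for 15 min at room temperature, then challenged with flap substrate at 50 nM final. Signal change over 15 min gave concentration–effect curves.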
# Pol beta inh = inhibitors of human DNA polymerase beta; P06746; Pol beta primer extension/strand displacement, fluorescence kinetic; Potency, µM (series often up to 114 µM), for inactives: at the highest dose activity change, negative = inhibition, actives largely listed as inhibitors; hit rate 1.3% among 340,000; AID 485314; note: % is set by controls: 0 for no effect and ±100 for the full control effect
#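 Pol beta (10 nM) was preincubated with compound for 15 min at room temperature. The reaction was then started with 50 nM substrate and read immediately and after a further 10 min at room temperature.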
# * marks the source's active call; other numbers are inactive results; ? = inconclusive; / = no result given; [ ] = dose if it differs, or a comment. Only some compounds are listed: those with a hit (about 2.4% of all), similar ones and a draw of the others. Calls come from the whole dose curve; as a rule, active = well fitted curve in the direction sought with a large enough effect; inconclusive = small, poorly fitted or top-dose-only effect, or another doubt; inactive = no such curve, though single readings can be large; an effect the other way counts as inactive or inconclusive. Potency is the fitted concentration of half-maximal effect.
SMILES,Pol eta inh,Pol iota inh,POLK inh,WRN inhibitor,FEN1 inhibitor,Pol beta inh
CC[C@@H]1/C=C(\C)C[C@H](C)C[C@H](OC)[C@H]2O[C@@](O)(C(=O)C(=O)N3CCCC[C@H]3C(=O)O[C@H](/C(C)=C/[C@@H]3CC[C@H](Cl)[C@H](OC)C3)[C@H](C)[C@@H](O)CC1=O)[C@H](C)C[C@@H]2OC,/,/,-2%[19.4 µM],/,/,/
COc1ccc(CCN2C(=O)/C(=C\c3ccco3)SC2=S)cc1OC,-19%,?,-7%,1%,-7%,28µM*
N[C@H](Cc1cnc[nH]1)C(=O)O,/,/,2%[19.4 µM],/,/,/
O=c1ccc(C(F)(F)F)cn1Cc1cc(=O)n2cc(Br)ccc2n1,-2%,?,?,-6%,-11%,13µM*
Cc1ccc(C)c(S(=O)(=O)Nc2cc(SCC(=O)O)c(O)c3ccccc23)c1,22µM*,8.9µM*,-22%,18µM*,56µM*,79µM*
COc1ccc(-c2nn3c(-c4cc(C)[nH]n4)nnc3s2)cc1,/,-31%,-21%,/,-10%,/
C#CCOCCOCCOCCNc1nc(N2CCN(C(=O)CCCCCCCCCCNC(=O)Cn3cc(C[C@@H](C)O)nn3)CC2)nc(N2CCN(C(=O)CCCCCCCCCCNC(=O)[C@H](CCCN=C(N)N)n3cc(C[C@@H](C)CC)nn3)CC2)n1,?,25%,-12%,?,89µM*,/
Nc1[nH]c(C(=O)c2ccccc2)c(-c2ccccc2C(F)(F)F)c1C(=O)NCc1cccc2ccccc12,/,/,/,-3%,/,/
COc1cccc(C(=O)Oc2ccc(/C=N/Nc3ccc(C(=O)O)cc3)cc2OC)c1,-4%,-10%,3%,-8%[57.1 µM],2%,28%
COc1ccc(Cl)c(Cn2cnc3c(cnn3C(C)(C)C)c2=O)c1,/,5%,-19%,/,-2%,/
C=CC1=C(C)C2=Cc3c(C=C)c(C)c4[n]3[Sn+2][n]3c(c(C)c(CCC(=O)O)c3=CC3=NC(=C4)C(C)=C3CCC(=O)O)=CC1=N2,/,/,13µM*,/,/,/
Cc1occc1C(=O)NCc1ccc(C(=O)O)o1,56µM*,-5%,-2%,-16%[57.1 µM],-5%,1%
CCN(C(=O)COC(=O)c1ccc([N+](=O)[O-])o1)c1cccc2ccccc12,?,-20%,-18%,14%,28µM*,/
CSc1ccc(/C=C(\C(=O)O)c2ccc(S(=O)(=O)N3CCCCC3)s2)cc1,?,?,-26%,-11%[57.1 µM],2%,?
Cc1ccc2c(c1)Oc1ccc(NC(=O)CCl)cc1C(=O)N2,79µM*,-25%,1%,-4%,10%,14%
O=C(CN1C(=O)c2ccccc2S1(=O)=O)Nc1ncccn1,-10%,70%,-10%,-8%,13%,/
COc1ccc(-c2cnc3c(NC(C)=O)cc(-c4cccc(C(=O)NCCN(C)C)c4)cn23)cc1OC,/,/,/,25µM*,/,/
COc1cc(/C=C2\SC(=O)N(c3ccccc3Cl)C2=O)cc([N+](=O)[O-])c1O,56µM*,?,-12%,-16%[11.6 µM],?,89µM*
COc1ccccc1CNC(=O)CSc1nnc(C)c2c(C)n(-c3ccccc3)nc12,9%,-1%,-24%,/,1%,-27%
Cc1ncc(CO)c(/C=N/NC(=O)c2cc(O)c(O)c(O)c2)c1O,/,/,/,/,/,0.32µM*
CSC1=N/C(=C\c2ccc(Br)o2)C(=O)S1,8.9µM*,7.1µM*,32µM*,?,-28%,40µM*
CCCCOc1ccc(SCCCN2CCOCC2)cc1,-6%,14%,-20%,-23%,-3%,/
ON=Cc1cccn1-c1ccccc1,-7%,30%,-2%,-4%[57.1 µM],-6%,38%
COCCOC(=O)C1=C(C)NC2(O)c3ccccc3C(=O)C12O (configuration not stated),-2%,32µM*,4%[60.1 µM],-1%,15%,-1%
NC(=O)[C@H]1CC2(CC(c3cccc(NC(=O)[C@H]4CCC(=O)N4)c3)=NO2)CN1C(=O)c1ccccc1 (some centres not stated),-9%,?,-8%,-7%[11.6 µM],79µM*,-25%
SMILES,Pol eta inh,Pol iota inh,POLK inh,WRN inhibitor,FEN1 inhibitor,Pol beta inh
N#C/C(=C\c1c[nH]c2ccccc12)C(=O)c1ccc(O)c(O)c1,1.4µM*,7.9µM*,6µM*,/,3.4µM*,3.8µM*
Cc1ccc(C2=NN=C(NC(=O)CSc3nnc4c5ccccc5n(C)c4n3)SC2)cc1,?,-17%,-7%,-16%,3%,35µM*
CCN(CC)C(=O)COC(=O)c1cc(-c2ccc(OC)cc2)nc2ccccc12,0%,-4%,-14%,-7%[57.1 µM],?,25%
COc1ccc(NC(=O)Cn2nc(C)c3c(C)n(-c4ccccc4)nc3c2=O)cc1OC,?,?,-6%,/,?,50µM*
Oc1ccc(Br)cc1C1C=C(c2ccc3c(c2)OCO3)NC(c2ccc(Br)cc2)N1 (configuration not stated),/,?,-6%,/,-6%,/
CCCCNc1nc2c(c(=O)n(C)c(=O)n2C)n1CC(O)COc1ccccc1C (configuration not stated),-22%,30%,8%,/,-24%,0%
N#Cc1ccc(S(=O)(=O)N2CCN(c3nc(-c4cccs4)nc4ccccc34)CC2)cc1,/,9%,1%,/,10%,/
O=C(Nc1nc(-c2cccs2)cs1)c1ccc([N+](=O)[O-])o1,79µM*,?,-13%,-13%[11.6 µM],5%,/
Cc1ccc(S(=O)(=O)NCC(=O)N(CC(=O)NCC2CCCO2)Cc2ccco2)cc1 (configuration not stated),-12%,21%,-8%,-3%[57.1 µM],15%,13µM*
Cc1cc(C)cc(NC(=O)CSc2nnc(CNC(=O)c3c(F)cccc3Cl)o2)c1,-18%,14%,14%,/,45%,12%
Cc1ccc(/C=C2/SC(=O)NC2=S)o1,8.9µM*,7.1µM*,18µM*,40µM*,40µM*,20µM*
CC1=NN(c2ccc(Cl)c(C(=O)O)c2)C(=O)C1,22µM*,1.1µM*,-42%,?,?,?
COc1cc2c(-c3ccccc3C)nc3c(c(C)nn3-c3ccccc3)c2cc1OC,-17%,?,-39%,/,1%,-2%
O=c1c2nncn2ccn1-c1ccc(F)c(F)c1,-23%,-4%,-25%,/,10%,32µM*
CC(C(=O)Nc1ccc(O)cc1C(=O)O)N1C(=O)/C(=C\c2cccs2)SC1=S (configuration not stated),22µM*,?,?,-4%[11.6 µM],-24%,?
CSc1ccc(NC(=O)C2(C)CCN2C(=O)c2cc(C)n(C)n2)cc1 (configuration not stated),/,/,/,7%,/,/
